# Assay results reported in PubChem BioAssay AID1438 (Sanford-Burnham Center for Chemical Genomics, 2008).
# Among all 2,200 compounds or so, about 45 (2%) were called active. How the calls were made is not given here. Not all results are given here. Potency and affinity values are given separately.
# Biological target: Runt-related transcription factor 1 (Homo sapiens) + Core-binding factor subunit beta (Homo sapiens) (UniProt Q01196+Q13951)
# Experiment: Runt domain/CBFb-SMMHC interaction disruptors – biochemical, TR-FRET (AID 1438)
# Conditions: at 20 µM, stronger effect = higher value
# Sequence of Runt-related transcription factor 1 (Homo sapiens) + Core-binding factor subunit beta (Homo sapiens) (Q01196 whole entry, looked up, the tested form may be a part): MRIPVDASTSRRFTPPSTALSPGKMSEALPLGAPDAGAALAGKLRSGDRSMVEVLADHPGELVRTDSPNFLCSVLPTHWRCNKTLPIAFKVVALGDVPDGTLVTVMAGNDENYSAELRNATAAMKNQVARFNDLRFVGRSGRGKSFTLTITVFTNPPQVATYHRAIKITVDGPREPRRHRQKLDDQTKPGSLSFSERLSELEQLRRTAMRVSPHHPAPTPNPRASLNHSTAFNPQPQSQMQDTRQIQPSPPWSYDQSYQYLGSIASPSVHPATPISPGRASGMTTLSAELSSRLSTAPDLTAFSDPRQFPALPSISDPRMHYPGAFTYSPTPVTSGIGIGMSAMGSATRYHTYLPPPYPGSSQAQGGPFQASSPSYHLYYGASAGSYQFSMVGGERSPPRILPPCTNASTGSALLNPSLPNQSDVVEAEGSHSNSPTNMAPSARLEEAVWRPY
# Sequence of Runt-related transcription factor 1 (Homo sapiens) + Core-binding factor subunit beta (Homo sapiens) (Q13951 whole entry, looked up, the tested form may be a part): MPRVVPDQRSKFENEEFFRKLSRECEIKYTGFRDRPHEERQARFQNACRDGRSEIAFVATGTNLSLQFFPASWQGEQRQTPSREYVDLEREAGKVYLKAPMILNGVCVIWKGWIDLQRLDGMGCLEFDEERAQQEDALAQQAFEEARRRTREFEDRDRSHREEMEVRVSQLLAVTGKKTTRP
row,SMILES,inhibition
1,COP(=O)(CC(=O)c1ccccc1)CC(=O)c1ccccc1,-7.7% (inactive)
2,COc1cc(-c2nnc(SCc3cc(=O)oc4cc(O)c(O)cc34)o2)cc(OC)c1OC,49.9% (inactive)
3,COc1ccc(C2C=C(c3ccccc3)Nc3ncnn32)cc1 (stereo not drawn),30.8% (inactive)
4,CCOC(=O)c1cc(C(=O)OCC)c2ccccn2c1=O,25.7% (inactive)
5,Cc1cccn2c(=O)c3cc(S(=O)(=O)c4ccc(F)cc4)c(=N)n(Cc4ccco4)c3nc12,-6.5% (inactive)
6,O=C(Nc1nc2c(s1)CN(Cc1ccccc1)CC2)C1CCC1,43% (inactive)
7,c1cc2c(cc1-c1csc(NNC3=NCCCCC3)n1)OCCO2,-4.3% (inactive)
8,CCCn1c(=N)c(C(=O)NC2CCCC2)cc2c(=O)n3cccc(C)c3nc21,2.5% (inactive)
9,CC(=O)Nc1sc2c(c1C(N)=O)CCN(Cc1ccccc1)C2,-0.2% (inactive)
10,Cc1cc(=O)oc2cc(OC(=O)c3cncc(Br)c3)ccc12,-4.4% (inactive)
11,C=C(C)CNC(=S)Nc1sc2c(c1C(=O)OCC)CC(C)(C)OC2,-9.8% (inactive)
12,CCOC(=O)Cc1csc(/N=C/c2c(O)n(-c3ccc(C)c(C)c3)c(=O)c3ccccc23)n1,5% (inactive)
13,Cc1ccc2nc3c(cc(S(=O)(=O)c4ccccc4)c(=N)n3Cc3ccco3)c(=O)n2c1,-7.9% (inactive)
14,CCCn1c(C)nc2c(c1=O)c1nc3ccccc3nc1n2CCC1=CCCCC1,36.3% (inactive)
15,CCOC(=O)C1=C(CSc2nc3c(cc2C#N)CN(C)CC3)OC(N)=C(C#N)C1c1ccc(F)cc1 (stereo not drawn),22.5% (inactive)
16,O=C(O)CSc1c2c(nc3cc(C(=O)N4CCOCC4)ccc13)CCCC2,-4.9% (inactive)
17,O=C(c1ccccc1)c1cc2ccc(O)cc2oc1=O,-8.4% (inactive)
18,COc1ccccc1-n1c(SCc2cc(=O)oc3cc(O)ccc23)nc2ccccc2c1=O,29.8% (inactive)
19,CCc1nnc(NC(=O)C2(C)COC(c3ccccc3)OC2)s1 (stereo not drawn),-7% (inactive)
20,Cc1cccn2c(=O)c3cc(C(=O)NCC4CCCO4)c(=N)n(CCN4CCOCC4)c3nc12 (stereo not drawn),11.3% (inactive)

row,SMILES,inhibition
1,O=C(c1ccccc1)c1ccccc1N1C(=O)C=CC1=O,28.3% (inactive)
2,C=CCNC(=O)/C(C#N)=C/c1c(N(Cc2ccccc2)Cc2ccccc2)nc2ccccn2c1=O,19.2% (inactive)
3,Cn1c(C(=O)NCc2ccccn2)cc2c(=O)n3ccccc3nc21,11.6% (inactive)
4,COc1ccccc1NC(=O)c1cc2ccccc2o/c1=N\O,30.6% (inactive)
5,CCCS(=O)(=O)c1c(S(=O)(=O)CCC)c2c(C)cccn2c1C(=O)N/N=C/c1cc(O)cc(O)c1,1.8% (inactive)
6,O=C(CCC(=O)N/N=C/c1cc(Cl)cc(Cl)c1O)NCc1ccccc1,-4.9% (inactive)
7,Cn1c(=N)c(S(=O)(=O)c2ccc(F)cc2)cc2c(=O)n3ccccc3nc21,47.6% (inactive)
8,COCCCNC(=O)c1c(N)n(-c2ccccc2)c2nc3ccccc3nc12,-6.7% (inactive)
9,CCc1nnc(NS(=O)(=O)c2ccc(N/C=C/C(=O)c3ccc(OC)cc3)cc2)s1,-1.7% (inactive)
10,CCC(C)(C)n1nnnc1C(c1cc2cc3c(cc2[nH]c1=O)OCO3)N1CCN(C)CC1 (stereo not drawn),39.5% (inactive)
11,CC(C)Cn1c(N)c(C(=O)NCCN2CCOCC2)c2nc3ccccc3nc21,46.7% (inactive)
12,O=c1[nH]c2ccccc2nc1/C=C/c1ccccc1,-5.7% (inactive)
13,CCOC(=O)c1sc(-c2ccc(Cl)cc2)nc1O,-7.6% (inactive)
14,CCCn1c(=NC(=O)c2c(-c3c(F)cccc3Cl)noc2C)c(C(=O)OCC)cc2c(=O)n3ccccc3nc21,-16.8% (inactive)
15,COC(=O)Cc1c(C)c2cc(Cl)c(OC(=O)c3ccco3)cc2oc1=O,19.4% (inactive)
16,CC(=O)N=c1c(C#N)cc2c(=O)n3ccccc3nc2n1CCCOC(C)C,7.1% (inactive)
17,c1ccc(-c2nc(N3CCCCC3)nc3ccccc23)cc1,25.8% (inactive)
18,Cc1ccc(C2C3=C(CC(C)(C)CC3=O)N(CCN3CCOCC3)C3=C2C(=O)CC(C)(C)C3)cc1,42.9% (inactive)
19,N#Cc1c(N)n(-c2cccc(C(=O)O)c2)c2nc3ccccc3nc12,-8.2% (inactive)
20,Cc1cccc2cc(C#N)c(NCCNS(=O)(=O)c3ccccc3)nc12,-12.6% (inactive)

row,SMILES,inhibition
1,CCCn1c(=N)c(S(=O)(=O)c2ccccc2)cc2c(=O)n3ccccc3nc21,-6.9% (inactive)
2,CCC(C)n1c(=N)c(C#N)cc2c(=O)n3cccc(C)c3nc21 (stereo not drawn),-18.9% (inactive)
3,Cc1cccn2c(=O)c3cc(C(N)=S)c(=N)n(CCCOC(C)C)c3nc12,63.5% (active)
4,Cc1c2c(n3c(nc4ccccc43)c1C#N)N(CCCN(C)C)CC2,-5.5% (inactive)
5,COC(=O)C1=CN(CC2CCCO2)C=C(C(=O)OC)C1c1ccccc1C(F)(F)F (stereo not drawn),45.6% (inactive)
6,CCCCn1c2nc3ccccc3nc2c2c(=N)oc(C)nc21,36.7% (inactive)
7,N#C/C(=C(/O)CCCl)c1ccccn1,-8% (inactive)
8,Cc1ccccc1OCCn1cc(/C=C(\C#N)C(=O)NCc2ccco2)c2ccccc21,20.8% (inactive)
9,CCOC(=O)C1=C(CSc2nc3c(cc2C#N)CN(C)CC3)OC(N)=C(C#N)C1c1ccncc1 (stereo not drawn),35.4% (inactive)
10,N#Cc1c(N)[nH]c(=S)c(C#N)c1-c1ccccc1,-64.2% (inactive)
11,CCn1c(O)c(C=Nc2ccccc2)sc1=S,-3.7% (inactive)
12,CN1CCN(Cc2c(O)ccc3cc(-c4ccccn4)c(=O)oc23)CC1,-17.3% (inactive)
13,O=C(c1cc2ccccc2oc1=O)N1CCN(CCc2ccccc2)CC1,55.2% (active)
14,O=C(O)c1ccc(N=c2oc3cc(O)ccc3cc2C(=O)NCc2ccccc2)cc1,-1.1% (inactive)
15,Cc1ccccc1-n1c(=O)c(C#N)cc2c(=O)n3ccccc3nc21,23.6% (inactive)
16,COCCCNC(=O)c1cc2c(=O)n3cccc(C)c3nc2n(C(C)C)c1=N,1.4% (inactive)
17,Cc1ccc(/C=C/C(=O)Nc2cccc3ncccc23)o1,19.8% (inactive)
18,CCn1nc(NC(=O)C2CCCO2)c2cc3cccc(C)c3nc21 (stereo not drawn),2.1% (inactive)
